Source: PubChem BioAssay (NCATS)
Inconclusive results are not listed. Activity calls are given as the source filed them. Calls follow the shape of the dose curve; as a rule, active = well fitted cell-killing curve with a large enough effect; inconclusive = small, poorly fitted or top-dose-only effect, or effect the other way; inactive = flat fitted curve, though single readings scatter.

Legend:
Assay in all cases: Primary qHTS to identify gynecologic anti-cancer compounds using libraries of approved drugs and bioactive compounds (AID 1345084); also: nearly all actives have a fitted effect of over 55% in size
C33A = details: Gynecologic cancer cell panel viability, ATPlite luminescence, 48 h; series mostly up to 57.5 µM
Summary of the method: (§1)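 Luminescence from the ATPlite ATP-monitoring reagent indicates viable cell number; lower signal means cytotoxicity. Cells received compound 16 h after seeding and were exposed for 48 h across five concentrations.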

CAOV3 = details: Gynecologic cancer cell panel viability, ATPlite luminescence, 48 h; series mostly up to 57.5 µM
Summary of the method: as §1

CASKI = details: Gynecologic cancer cell panel viability, ATPlite luminescence, 48 h; series mostly up to 57.5 µM
Summary of the method: as §1

Es-2 = details: Gynecologic cancer cell panel viability, ATPlite luminescence, 48 h; series mostly up to 57.5 µM
Summary of the method: as §1

HeLa = details: Gynecologic cancer cell panel viability, ATPlite luminescence, 48 h; series mostly up to 57.5 µM
Summary of the method: as §1

Hek293T = details: Gynecologic cancer cell panel viability, ATPlite luminescence, 48 h, control line for the selectivity index; series mostly up to 57.5 µM
Summary of the method: as §1

JEG-3 = details: Gynecologic cancer cell panel viability, ATPlite luminescence, 48 h; series mostly up to 57.5 µM
Summary of the method: as §1

OV90 = details: Gynecologic cancer cell panel viability, ATPlite luminescence, 48 h; series mostly up to 57.5 µM
Summary of the method: as §1

PA-1 = details: Gynecologic cancer cell panel viability, ATPlite luminescence, 48 h; series mostly up to 57.5 µM
Summary of the method: as §1
% is scaled to controls: 0 for no effect and ±100 for the full control effect.

CC(=O)O[C@@H]1CC2C(C)(C)C(=O)C=C[C@]2(C)C2CC[C@@]3(C)[C@H](c4ccoc4)OC(=O)[C@H]4O[C@]43[C@@]21C (stereo not given in full)
inactive: Potency (C33A) | Potency (CAOV3) | Potency (CASKI) | Potency (Es-2) | Potency (HeLa) | Potency (Hek293T) | Potency (JEG-3) | Potency (OV90) | Potency (PA-1)

COc1c2c(c(C)c3c1C(=O)OC3)O[C@@]1(C)C[C@@H](OC(C)=O)[C@]34O[C@](OC)(CC[C@]3(C)[C@H]1C2)OC4(C)C
inactive: Potency (C33A) | Potency (CAOV3) | Potency (CASKI) | Potency (Es-2) | Potency (HeLa) | Potency (Hek293T) | Potency (JEG-3) | Potency (OV90) | Potency (PA-1)

CCc1ccc(-c2nc(CSCC(=O)NCCc3ccccc3)c(C)o2)cc1
inactive: Potency (C33A) | Potency (CAOV3) | Potency (CASKI) | Potency (Es-2) | Potency (HeLa) | Potency (Hek293T) | Potency (JEG-3) | Potency (OV90) | Potency (PA-1)

COc1cc(/C=C/C(=O)NCCn2c(C(F)(F)F)cc3ccccc32)cc(OC)c1OC
inactive: Potency (C33A) | Potency (CAOV3) | Potency (CASKI) | Potency (Es-2) | Potency (HeLa) | Potency (Hek293T) | Potency (JEG-3) | Potency (OV90) | Potency (PA-1)

CC1(C)CC[C@]23CO[C@@]4(CCC5[C@@]6(C)CC[C@H](O[C@@H]7OC[C@H](O[C@@H]8O[C@H](CO)[C@@H](O)[C@H](O)[C@H]8O[C@@H]8OC[C@@H](O)[C@H](O)[C@H]8O)[C@H](O)[C@H]7O)[C@@](C)(CO)C6CC[C@@]5(C)[C@]4(C)CC2=O)[C@@H]3C1 (stereo not given in full)
inactive: activity change, negative = cytotoxicity (C33A) -27.4% [at 11.6 µM] | activity change, negative = cytotoxicity (CAOV3) 7.02% [at 11.6 µM] | activity change, negative = cytotoxicity (CASKI) -3.31% [at 11.6 µM] | activity change, negative = cytotoxicity (Es-2) 9.11% [at 11.6 µM] | activity change, negative = cytotoxicity (HeLa) 16.9% [at 11.6 µM] | activity change, negative = cytotoxicity (Hek293T) 5.05% [at 11.6 µM] | activity change, negative = cytotoxicity (JEG-3) -8.75% [at 11.6 µM] | activity change, negative = cytotoxicity (OV90) -4.17% [at 11.6 µM] | activity change, negative = cytotoxicity (PA-1) 10.3% [at 11.6 µM]

CC1(C)CCCC2(C)C1C(OC(=O)/C=C/C=C/C=O)C=C1COC(=O)C12O (stereo not given)
inactive: Potency (C33A) | Potency (CAOV3) | Potency (CASKI) | Potency (Es-2) | Potency (HeLa) | Potency (Hek293T) | Potency (JEG-3) | Potency (OV90) | Potency (PA-1)

CC(=O)OC[C@]12[C@H](OC(C)=O)C(=O)[C@@H]3[C@@H](O)[C@@]14O[C@@]3(C)COC(=O)c1cccnc1[C@@H](C)[C@H](C)C(=O)O[C@@H]([C@H](O)[C@@H]2OC(C)=O)[C@]4(C)O
inactive: Potency (C33A) | Potency (CAOV3) | Potency (CASKI) | Potency (Es-2) | Potency (HeLa) | Potency (Hek293T) | Potency (JEG-3) | Potency (OV90) | Potency (PA-1)

Cc1cccc(CC(=O)N2CCc3c2ccc(-c2cn(C)c4ncnc(N)c24)c3F)n1
inactive: Potency (C33A) | Potency (CAOV3) | Potency (CASKI) | Potency (Es-2) | Potency (HeLa) | Potency (Hek293T) | Potency (JEG-3) | Potency (OV90) | Potency (PA-1)

C/C=C/C=C/C=C/C(=O)O[C@@H]1C=C(CO)C(O)(C(=O)OC)[C@@]2(C)CCCC(C)(C)C12 (stereo not given in full)
inactive: Potency (C33A) | Potency (CAOV3) | Potency (CASKI) | Potency (Es-2) | Potency (HeLa) | Potency (Hek293T) | Potency (JEG-3) | Potency (OV90) | Potency (PA-1)

COCCN(C(=O)c1cc(OC)c(OC)c(OC)c1)c1nc(-c2ccccc2)cs1
inactive: Potency (C33A) | Potency (CAOV3) | Potency (CASKI) | Potency (Es-2) | Potency (HeLa) | Potency (Hek293T) | Potency (JEG-3) | Potency (OV90) | Potency (PA-1)

Cc1[nH]c2ccccc2c1CCNC(=O)c1cccs1
inactive: Potency (C33A) | Potency (CAOV3) | Potency (CASKI) | Potency (Es-2) | Potency (HeLa) | Potency (Hek293T) | Potency (JEG-3) | Potency (OV90) | Potency (PA-1)

CC(=O)O[C@H]1C[C@@](O)(C(C)C)[C@@H]2[C@@H](OC(=O)c3ccc(O)cc3)CC(C)=CC[C@@]12C
inactive: Potency (C33A) | Potency (CAOV3) | Potency (CASKI) | Potency (Es-2) | Potency (HeLa) | Potency (Hek293T) | Potency (JEG-3) | Potency (OV90) | Potency (PA-1)

CC(C)(C)C1CCN(C(=O)n2ncc(C(O)(c3ccccc3)c3ccccc3)n2)CC1
inactive: Potency (C33A) | Potency (CAOV3) | Potency (CASKI) | Potency (Es-2) | Potency (HeLa) | Potency (Hek293T) | Potency (JEG-3) | Potency (OV90) | Potency (PA-1)

CC(C)c1noc(C2CCN(c3ncnc(Nc4ccc(S(C)(=O)=O)cc4F)c3[N+](=O)[O-])CC2)n1
inactive: Potency (C33A) | Potency (CAOV3) | Potency (CASKI) | Potency (Es-2) | Potency (HeLa) | Potency (Hek293T) | Potency (JEG-3) | Potency (OV90) | Potency (PA-1)

Cc1ccc(C(C)C)c(O[C@@H]2O[C@H](CO)[C@@H](O)[C@H](O)[C@H]2O)c1
inactive: Potency (C33A) | Potency (CAOV3) | Potency (CASKI) | Potency (Es-2) | Potency (HeLa) | Potency (Hek293T) | Potency (JEG-3) | Potency (OV90) | Potency (PA-1)

O[C@@](Cc1ncc(CC2(C(F)(F)F)CC2)[nH]1)(c1ccc(-n2cccn2)cc1)C(F)(F)F
inactive: Potency (C33A) | Potency (CAOV3) | Potency (CASKI) | Potency (Es-2) | Potency (HeLa) | Potency (Hek293T) | Potency (JEG-3) | Potency (OV90) | Potency (PA-1)

C=C1C(=O)OC2/C=C(\CO)CC/C=C(\C=O)C(OC)C(OC(=O)C(C)CC)C12 (stereo not given)
inactive: Potency (C33A) | Potency (CAOV3) | Potency (CASKI) | Potency (Es-2) | Potency (HeLa) | Potency (Hek293T) | Potency (JEG-3) | Potency (OV90) | Potency (PA-1)

C[C@@H](NC(=O)C(=O)c1c[nH]c2ccc([N+](=O)[O-])cc12)c1ccccc1
inactive: Potency (C33A) | Potency (CAOV3) | Potency (CASKI) | Potency (Es-2) | Potency (HeLa) | Potency (Hek293T) | Potency (JEG-3) | Potency (OV90) | Potency (PA-1)

CCC(C)C(=O)Oc1cc(C)ccc1C1(COC(=O)C(C)C)CO1 (stereo not given)
inactive: Potency (C33A) | Potency (CAOV3) | Potency (CASKI) | Potency (Es-2) | Potency (HeLa) | Potency (Hek293T) | Potency (JEG-3) | Potency (OV90) | Potency (PA-1)

CC(=O)C1=C(O)C=C2Oc3c(C(C)=O)c(O)c(C)c(O)c3[C@]2(C)C1=O
inactive: Potency (C33A) | Potency (CAOV3) | Potency (CASKI) | Potency (Es-2) | Potency (HeLa) | Potency (Hek293T) | Potency (JEG-3) | Potency (OV90) | Potency (PA-1)
